Where a name gives a salt, the structure may show the parent alone.

The assay concerns primary human hepatic stellate cells (donor 1). As to the kind of experiment: ACTA2 mRNA fold change vs DMSO (normalised to PSMB2); higher = more ACTA2 expression. The following applies: 48 h. Here is the method: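 Secondary qRT-PCR screen in primary human HSCs (donor 1), 384-well plates, with compounds dispensed in quadruplicate and incubated for 48 h. Cells-to-CT lysates were used for multiplexed TaqMan qPCR of ACTA2 or COL1A1 with PSMB2 as reference. Fold changes versus DMSO come from a linear model (Ct_gene ~ Ct_PSMB2 + plate + chemical). A hit is defined as COL1A1 and ACTA2 FC <0.5 (FDR <0.05) with PSMB2 between 0.2 and 2.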
For the compound `CC1=NCCc2c1[nH]c1cc(O)ccc21` [Harmalol hydrochloride dihydrate] (24.4333 µM), the “ACTA2 mRNA fold change” value was determined as 0.546. The same measure for `CCCCCCCCCCCCCC(=O)O[C@@H]1[C@@H](C)[C@@]2(O)[C@@H](C=C(CO)C[C@]3(O)C(=O)C(C)=C[C@@H]23)[C@@H]2C(C)(C)[C@]12OC(C)=O` [Phorbol 12-myristate 13-acetate] (27.0333 µM): 0.624; for `CC1=C(CC/C(C)=C/CCC2=CC[C@H](C3=CC(=O)O[C@H]3O)O[C@H]2O)C(C)(C)CCC1` [Manoalide] (40 µM): 0.0669; for `O=C1/C(=C/c2ccccc2)C[C@@]2(O)[C@H]3Cc4ccc(O)c5c4[C@@]2(CCN3CC2CC2)[C@H]1O5` [BNTX maleate] (33.3333 µM): 0.275. The same measure for `CC1=C(O)C(=O)C=C2C1=CC=C1[C@@]2(C)CC[C@@]2(C)[C@@H]3C[C@](C)(C(=O)O)CC[C@]3(C)CC[C@]12C` [Celastrol] (3.33333 µM): 0.524; for `CO[C@H]1CC[C@@H](O[C@H]2C[C@H]([C@]3(C)CC[C@]4(C[C@H](O)[C@@H](C)[C@@H]([C@@H](C)/C=C(\C)C(=O)[C@H](C)C[C@H](C)C(=O)O)O4)O3)O[C@]3(O[C@@H]([C@H]4O[C@@](O)(CO)[C@H](C)C[C@@H]4C)C[C@@H]3C)[C@@H]2C)O[C@@H]1C` [Nanchangmycin] (11.1 µM): 0.0291; for `CN1[C@@H]2CC[C@H]1C[C@@H](OC(c1ccc(F)cc1)c1ccc(F)cc1)C2` [3 α-Bis-(4-fluorophenyl) methoxytropane hydrochloride] (33.3333 µM): 0.094. Regarding `Fc1cc(F)c2c(c1)[C@H]1C=CC[C@H]1C(c1cccnc1)N2` (some centres not stated) [Golgicide A] (33.3333 µM), the “ACTA2 mRNA fold change” value worked out at 0.00835. Take `O=C1C2CCN(CC2)C1(CO)CO` (90 µM): the “ACTA2 mRNA fold change” value stood at 0.152. The same measure for `C[C@@H]1O[C@@H](O[C@H]2C[C@@H](O)[C@]3(CO)[C@H]4[C@H](O)C[C@]5(C)[C@@H](C6=CC(=O)OC6)CC[C@]5(O)[C@@H]4CC[C@]3(O)C2)[C@H](O)[C@H](O)[C@H]1O` [Ouabain] (33.3333 µM): 0.0189; for `CCN(CC)CCO[C@H]1CC[C@@]2(C)C(=CC[C@@H]3[C@@H]2CC[C@]2(C)C(=O)CC[C@@H]32)C1` (33.3333 µM): 0.123. The same measure for `CC(C(=O)OC1CC2CCC(C1)N2C)c1ccc(Br)cc1` (configuration not stated) [PG-9 maleate] (33.3333 µM): 0.404; for `CCN1CCN(C(=O)Cc2ccc(Nc3ncc(F)c(Nc4ccc(C(=O)Nc5ccccc5Cl)cc4)n3)cc2)CC1` [Aurora A Inhibitor I] (33.3333 µM): 0.131; for `CC[C@H]1CN2CCc3cc(OC)c(OC)cc3[C@@H]2C[C@@H]1C[C@H]1NCCc2cc(OC)c(OC)cc21` [Emetine] (12.0333 µM): 0.0996. As to `C[C@]12CC[C@H](O)C[C@H]1CC[C@@H]1[C@@H]2CC[C@]2(C)[C@@H](C3=CC(=O)OC3)CC[C@]12O` [Digitoxigenin] (33.3333 µM), the “ACTA2 mRNA fold change” value is 0.0171. For the compound `C[C@H](N)Cn1ccc2cc(F)c(Cl)cc21` [Ro 60-0175 fumarate] (33.3333 µM), the “ACTA2 mRNA fold change” value was 0.532. The same measure for `CN(C(=O)Cc1ccc(Cl)c(Cl)c1)[C@H](CN1CCCC1)c1ccccc1` [ICI-199,441 hydrochloride] (33.3333 µM): 0.0655.

As to `O=c1[nH]c2ccccc2n1C1CCN(CCCC(c2ccc(F)cc2)c2ccc(F)cc2)CC1` [Pimozide] (33.3333 µM), the “ACTA2 mRNA fold change” value turned out to be 0.0136.

As for `COc1ccc2[nH]cc(C3=CCNCC3)c2c1` (33.3333 µM), the “ACTA2 mRNA fold change” value was 3.02. The same measure for `CN[C@@H]1C[C@H]2O[C@@](C)([C@@H]1OC)n1c3ccccc3c3c4c(c5c6ccccc6n2c5c31)C(=O)NC4` [staurosporine] (35.6667 µM): 0.667; for `COc1ccc2c(c[n+](C)c3c4cc5c(cc4ccc23)OCO5)c1OC` (6.66667 µM): 0.0494; for `O=[N+]([O-])/C=C/c1ccc2c(c1)OCO2` (3.7 µM): 0.905.

For the origin of these results see the supplement of paper PMC9135407.
